Numbering of substitutions follows the chain as printed. In all, about 5,800 sequences were measured (“enrichment r”: median about 0.54, highest 2% from about 16 on). The sample as a whole holds a higher share of the highest values than the screen did.

The results in this text go back to PMC12136788.

To fix the notation:
B1: chr1:173734013:173734119:+|CDS|ENSG00000076321|unk|FALSE|unique (ssRNA)
RNA: GGGAGUUCUACAGUCCGACGAUCCAUUGACGAGAGGGCUAUGGAAUUACUGAUUGACUUUGCGUAUACCUCCCAGAUAACAGUAGAAGAGGGCAAUGUUCAGACUCUUCUGCCAGCUGCUUGCCUCCUCCAGCUGGCAGAAAUCAACAGAGGAUUGAGCAUCA
B2: chr10:73251842:73251943:-|CDS|ENSG00000182180|msi1|FALSE|unique (ssRNA)
RNA: GGGAGUUCUACAGUCCGACGAUCUCGGCCGUUCUACCGCAUUGUGGCUGCUCACAACAAGUGUCCCAGGGAUGGCCGUUUCGUAGAGCAGCUGGGCUCCUAUGAUCCAUUGCCCAACAGUCAUGGAGAAAAACUCGUUGCCCUCAACAGAGGAUUGAGCAUCA
B3: chr7:44121865:44121972:-|CDS|ENSG00000106628|unk|FALSE|unique (ssRNA)
RNA: GGGAGUUCUACAGUCCGACGAUCGUGCCAGUGGCAACCUACACCAACUCCUCACAACCCUUCCGGCUAGGAGAGCGCAGCUUUAGCCGGCAGUAUGCCCACAUUUAUGCCACCCGCCUCAUCCAAAUGAGACCCUUCCUGGAGCAACAGAGGAUUGAGCAUCA
B4: chr6:31137533:31137950:-|three_prime_utr|ENSG00000204538|control|control|control (ssRNA)
RNA: GGGAGUUCUACAGUCCGACGAUCGCAUCUCCAGGCACCCACGCCCUCUCCACCCUCUGAUUCCCCGUGAAUUCUUCCCAAUUUAGCCUGUCUCCUUAAACCUCUUCCUCAUUCCCUCGGUUUUAUUCUGAACCCGUAAGGUGGCAACAGAGGAUUGAGCAUCA
B5: chr13:110149936:110150037:-|3pUTR|ENSG00000187498|msi1|FALSE|unique (ssRNA)
RNA: GGGAGUUCUACAGUCCGACGAUCUUCUUGUAUUAUAAUUAAUUUUCUACCCCCAGAGAUAAAUGUUUGUUUAUAUCACUGUCUAGCUGUUUCAAAAUUUAGGUCCCUUGGUCUGUACAAAUAAUAGCAAUGUAAAAAUGGUUUCAACAGAGGAUUGAGCAUCA
B6: ENSG00000136451:be:win_2551|3pUTR|ENSG00000136451|bound_else_gene|NA|bound_elsewhere_windowed (ssRNA)
RNA: GGGAGUUCUACAGUCCGACGAUCUCACUAGAGUUUAUGUCUUAUAUUAAAUUGUAUACAGUUUUUAUUCUAACCACUAACUAGGUAGUGUAUGCCCCUUCAGAACAUGCAGAGUGUAUCUUUUUUUAAAUUUCUCCUUCCGUUCAACAGAGGAUUGAGCAUCA
B7: chr6:57184343:57184440:+|3pUTR|ENSG00000112208|msi1_unk|FALSE|overlapping (ssRNA)
RNA: GGGAGUUCUACAGUCCGACGAUCUCUUCAGUUUUGUGAAUAACAAAACUAGCAAUAUUUUAAUUAUCUAUCUAGAGAUUUUUUAGAUUGAAUUCUUGUCUUGUACUAGGAUCUAGCAUAUUUCACUAUUCUGUGGAUGAAUACCAACAGAGGAUUGAGCAUCA
B8: chr13:110149936:110150037:-|3pUTR|ENSG00000187498|msi1|total|mutant (ssRNA)
RNA: B5 RNA with U83C, A84C, U99C, A100C, U124C, A125C
B9: chr1:214663888:214664008:+|3pUTR|ENSG00000117724|msi1|total|mutant (ssRNA)
RNA: GGGAGUUCUACAGUCCGACGAUCAGGAGAAAACAAUUCCUCCGAAGUCUUAAAUAUAUUGUACUCUUCCGAUCUCCCAUGUGCCGGUAUUGAAAAAGUUUGGAAGCACUGAUCACCUGUCCGCAUUGCCAUUCCUCUACUGCACAACAGAGGAUUGAGCAUCA
B10: chr1:214663888:214664008:+|3pUTR|ENSG00000117724|msi1|FALSE|bound_elsewhere (ssRNA)
RNA: B9 RNA with C41U, C42A, C68U, C69A, C83U, C84A, C120U, C121A
B11: chr9:76611375:76614569:-|three_prime_utr|ENSG00000106772|control|control|control (ssRNA)
RNA: GGGAGUUCUACAGUCCGACGAUCAUGUUACCUUUUUCCACUUUGCACUACCUGGUGCCAUUCUAAAUUUCUAAGGGGAAAAAUAGAAAGUUUGUUUACUCUUAAGAUAUUUUAUGAAAUUGUGUGUACUUUCCUAUUUUGCCACAACAGAGGAUUGAGCAUCA
B12: ENSG00000070961:be:win_301|CDS|ENSG00000070961|bound_else_gene|NA|bound_elsewhere_windowed (ssRNA)
RNA: GGGAGUUCUACAGUCCGACGAUCUUAGUAUGGGAAGCAUUACAAGAUGUCACUUUAAUUAUAUUAGAAAUUGCAGCCAUAGUAUCAUUGGGCCUUUCUUUUUAUCAGCCUCCAGAAGGGGAUAAUGCACUUUGUGGAGAAGUUCAACAGAGGAUUGAGCAUCA
B13: ENSG00000136451:be:win_2451|3pUTR|ENSG00000136451|bound_else_gene|NA|bound_elsewhere_windowed (ssRNA)
RNA: GGGAGUUCUACAGUCCGACGAUCUUUAAAUUGGAAGACGCUGGAGGCACUGGGAUGUGAUAUGCCCCUCUCUCUCCCAAUCAGAGCCUGUUGAUAUUACAACAGGGACAGAUGUGUUAGUUGCUCACUAGAGUUUAUGUCUUACAACAGAGGAUUGAGCAUCA
B14: ENSG00000136451:be:win_2501|3pUTR|ENSG00000136451|bound_else_gene|NA|bound_elsewhere_windowed (ssRNA)
RNA: GGGAGUUCUACAGUCCGACGAUCUCCCAAUCAGAGCCUGUUGAUAUUACAACAGGGACAGAUGUGUUAGUUGCUCACUAGAGUUUAUGUCUUAUAUUAAAUUGUAUACAGUUUUUAUUCUAACCACUAACUAGGUAGUGUAUGCAACAGAGGAUUGAGCAUCA
B15: chr12:89642165:89642281:-|CDS|ENSG00000070961|unk|FALSE|bound_elsewhere (ssRNA)
RNA: GGGAGUUCUACAGUCCGACGAUCGCCAAAAACCUUUCUUCAAUUAGUAUGGGAAGCAUUACAAGAUGUCACUUUAAUUAUAUUAGAAAUUGCAGCCAUAGUAUCAUUGGGCCUUUCUUUUUAUCAGCCUCCAGAAGGGGAUAACAACAGAGGAUUGAGCAUCA
B16: ENSG00000070961:be:win_251|CDS|ENSG00000070961|bound_else_gene|NA|bound_elsewhere_windowed (ssRNA)
RNA: GGGAGUUCUACAGUCCGACGAUCUGUUUGGAAAGAAUUUUAUACCUCCUAAAAAGCCAAAAACCUUUCUUCAAUUAGUAUGGGAAGCAUUACAAGAUGUCACUUUAAUUAUAUUAGAAAUUGCAGCCAUAGUAUCAUUGGGCCCAACAGAGGAUUGAGCAUCA
B17: ENSG00000069329:stop:overlap|stop_codon|ENSG00000069329|stop_codon|NA|stop_codon (ssRNA)
RNA: GGGAGUUCUACAGUCCGACGAUCUGGAGAAGGGGCCCCACAGACCGUUCGGGAUUAAGACCAGCCCGAUUUGGCCUGCGGGAUAGGGGACAGCAGGAGGAAGGCCGCGGGCAGGCUGAUCCGGGCCGGGGUGGGCGGCGGCUCCAACAGAGGAUUGAGCAUCA
B18: chr16:58599380:58599482:-|5pUTR|ENSG00000125107|unk|total|mutant (ssRNA)
RNA: GGGAGUUCUACAGUCCGACGAUCCAGAACAGAGUAAGACCCCUGGUAAAGAAGAACUGAAGAUAUUAUACAGAUACCAGAUACCGCCUAAUUACAAAGAAAGCAUUAACCUGCCUCUGAGGUGACUAAAGGGGAAUAAUGGUGCAACAGAGGAUUGAGCAUCA
B19: chr11:113276125:113276317:+|3pUTR|ENSG00000149294|msi1|FALSE|unique (ssRNA)
RNA: GGGAGUUCUACAGUCCGACGAUCGUCCGUGUAAAAUAGCUGCCUUUUAUUUUUUAAGGUAACAAAUACCACCUAGAGGUAGGUAGGAUCAUCCCACGCUUGCUUUAGCACAGGACAACUUUACAAAACAUGAUUGUUUACAGCCAACAGAGGAUUGAGCAUCA
B20: chr14:53038166:53038268:-|3pUTR|ENSG00000100523|unk|total|mutant (ssRNA)
RNA: GGGAGUUCUACAGUCCGACGAUCGAGCUUUUGGCAGAGUCUUCGGGGUUUUCCCGGUAUAAAAUCAUAUCAGCGAAGAGAGCCCGUUUGAUUUCUUUUCCCAGUUGGAUGCCUUUUAUUUAUUUCUCUUGCCUGAUUGCUCUACAACAGAGGAUUGAGCAUCA
B21: chr2:39051162:39051270:-|CDS|ENSG00000115904|unk|total|mutant (ssRNA)
RNA: GGGAGUUCUACAGUCCGACGAUCAAAUAUAUUCCGUCGCACCGCCGAUAUACAUGAACUCCGUGUAAAGUUACUGGGCCAUACCGAAGAUACAGCCGAAAUGACAGAUGAAGGCAGUCCCCAUCCACCCGCCGGAAGCUGCUUCAACAGAGGAUUGAGCAUCA
B22: chr9:96818597:96818698:-|CDS|ENSG00000196597|unk|FALSE|unique (ssRNA)
RNA: GGGAGUUCUACAGUCCGACGAUCGGAGAAACCAUUCGAAUGUCAUGAAUGUGGGAAAUCUUUUAACUAUAAGUCAAUCCUCAUAGUGCAUCAGAGAACUCACACAGGGGAGAAACCUUUUGAAUGUAAUGAAUGCGGGAAAUCCAACAGAGGAUUGAGCAUCA

MSI1 full-length, sequence (Q61474 whole entry): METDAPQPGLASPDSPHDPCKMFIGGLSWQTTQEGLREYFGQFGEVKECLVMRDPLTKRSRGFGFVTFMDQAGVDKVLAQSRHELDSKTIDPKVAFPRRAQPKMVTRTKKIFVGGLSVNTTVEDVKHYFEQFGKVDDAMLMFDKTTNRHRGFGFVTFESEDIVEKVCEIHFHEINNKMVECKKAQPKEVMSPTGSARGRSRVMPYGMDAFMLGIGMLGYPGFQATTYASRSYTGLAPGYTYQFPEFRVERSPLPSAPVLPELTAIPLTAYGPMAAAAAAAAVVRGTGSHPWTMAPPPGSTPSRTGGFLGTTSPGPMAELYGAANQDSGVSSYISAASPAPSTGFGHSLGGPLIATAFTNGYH

This assay addresses MSI1 full-length (mouse, UniProt Q61474 1-362). In words: nsRBNS (natural sequence RNA bind-n-seq); RBNS binding buffer (assumed for nsRBNS): 25 mM Tris pH 7.5, 150 mM KCl, 3 mM MgCl2, 0.01% Triton X-100, 500 ug/ml BSA, 20 U/ml SUPERase-In, 4 C; UNK is unkempt and MSI1 is Musashi-1; names of the RNAs are library labels; protein concentration not given here; high values mean tight binding.
Consider B1, for which the binding signal was determined as 1.23 enrichment R.
For B2, the binding signal is 0.318 enrichment R.
The molecule B3 showed a binding signal of 0.629 enrichment R.
The value for B4 was 0.944 enrichment R; that for B5 was 30.3 enrichment R; that for B6 was 10.4 enrichment R.
B7 returned a binding signal of 4.43 enrichment R.
The value for B8 was 3.28 enrichment R; that for B9 was 0.406 enrichment R; that for B10 was 16.4 enrichment R.
The molecule B11 gave a binding signal of 1.45 enrichment R.
The value for B12 was 9.77 enrichment R; that for B13 was 1.47 enrichment R.
In the case of B14, the binding signal amounted to 25.2 enrichment R.
The value for B15 was 9.09 enrichment R.
Next, B16: 17.2 enrichment R; B17: 0.367 enrichment R; B18: 0.791 enrichment R.
Next, B19: 0.716 enrichment R; B20: 0.36 enrichment R; B21: 0.566 enrichment R.
Molecule B22 had a binding signal of 0.426 enrichment R.
